The subject of this assay is MILI (PIWIL2) piRISC loaded with L1MC piRNA (26 nt). In words: pre-steady-state target cleavage rate (min^-1); guide: L1MC piRNA 5'p-UAACUAAAUACUAUGCAAGCUGUAGG; MIWI and MILI are mouse PIWI proteins and EfPiwi is from a freshwater sponge; tags in brackets are library labels; higher = faster piRNA-guided slicing of the target. An outline of the steps:
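For Cleave-'n-Seq, a transcribed, DNA-blocked target RNA library […] met 1 nM active affinity-purified piRISC with one synthetic guide at 33 °C for 0–8 or 0–960 min in HEPES–potassium acetate buffer, with or without 500 nM GTSF1 partner protein. Uncleaved targets were sequenced and normalised to depth and weakly complementary targets, with three trials pooled and k3 capped at 0.0001 min^-1. A burst-and-steady-state fit supplied the pre-steady-state cleavage rate.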

The mark [1] stands for this setting: auxiliary factor: 500 nM mouse GTSF1.
Setting [2] is: auxiliary factor: none (no GTSF1).

± gives the standard deviation.
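Also: 1 nM active piRISC with 0.1 nM target library at 33 °C single turnover.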

Consider UCCUGGAACAGCUUCGAUAGUAUUUAGUAA, for which the “pre-steady-state target cleavage rate” value was 0.167 ± 0.019 under setting [1] and 0.00446 ± 0.0025 under setting [2].
The corresponding values for UCCUGGAUCAGCAUGCAUAGUAUUUAGUUA are 0.314 ± 0.019 and 0.0108 ± 0.0031.
Consider UCCUGGAACAGCAUGCAUACUAUUUAGUUA, for which the “pre-steady-state target cleavage rate” value under setting [1] worked out at 0.0727 ± 0.0093 and the “pre-steady-state target cleavage rate” value under setting [2] was 0.00273 ± 0.0026.
As to UCCUGGAACAGCUUGCUAUGUAUUUAGUUA, the “pre-steady-state target cleavage rate” value was 0.0569 ± 0.017 under setting [1] and 0.00412 ± 0.0022 under setting [2].
Take UCCUGGAUGACCUUGCAUAGUAUAUAGUUA: the “pre-steady-state target cleavage rate” value was 0.167 ± 0.034 under setting [1] and 0.00397 ± 0.0031 under setting [2].
For UCCUGGAUGUCCUUUCAUAGUAUUUAGUUA the same measures were 0.0723 ± 0.011 and 0.00458 ± 0.0022.
Take UCCUGGAACAGCUUGCAAUGUAUUUAGUAA: the “pre-steady-state target cleavage rate” value runs as follows: under setting [1], 0.0829 ± 0.011; under setting [2], 0.00326 ± 0.0026.
UCCUGGAUGAGCAAGCAUAGUAUUUAGUAA: the “pre-steady-state target cleavage rate” value under setting [1] is 0.123 ± 0.018 and the “pre-steady-state target cleavage rate” value under setting [2] worked out at 0.00443 ± 0.0027.
As for UCCUGGUACAGCUUGCAUAGUAUUUCAGUUA, the “pre-steady-state target cleavage rate” value came to 0.21 ± 0.078 under setting [1] and 0.00397 ± 0.0039 under setting [2].
For UCCUGGAUGUCCUUGCAUACUUUUUAGUUA, the “pre-steady-state target cleavage rate” value is, setting by setting: under setting [1], 0.00626 ± 0.004; under setting [2], 0.0024 ± 0.0022.
For the sequence UCCUGGAUGAGCAUGCUUAGUAUUUAGUUA, the “pre-steady-state target cleavage rate” value is 0.115 ± 0.011 under setting [1] and 0.0087 ± 0.0027 under setting [2].
For UCCUGGAUGAGCAUGCAUAGUAAUUAGUUA the same measures were 0.156 ± 0.021 and 0.00824 ± 0.0028.
On to UCCUGGAUGUGCUUGCAUAGGUAUUUAGUUA, for which the “pre-steady-state target cleavage rate” value is, setting by setting: under setting [1], 0.0061 ± 0.0046; under setting [2], 0.00533 ± 0.0032.
As to UCCUGGAUGUCGAAGCAUAGUUUUUAGUUA, the “pre-steady-state target cleavage rate” value runs as follows: under setting [1], 0.00892 ± 0.0039; under setting [2], 0.00397 ± 0.0017.
For UCCUGGAUGUGCUUGCGUAGUAUUUAGUUA, the “pre-steady-state target cleavage rate” value came to 0.0451 ± 0.013 under setting [1] and 0.0145 ± 0.0037 under setting [2].
On to UCCUGGAUCAGCUUGCAUAGUUUUUUGUUA, for which the “pre-steady-state target cleavage rate” value was found to be 0.0453 ± 0.011 under setting [1] and 0.00417 ± 0.0027 under setting [2].
The corresponding values for UCCUGGAUCAGCUUGCAUUGUAUAUAGUUA are 0.183 ± 0.018 and 0.00663 ± 0.0022.
For UCCUGGAUGUCGAUGCACAGUAUUUAGUUA, the “pre-steady-state target cleavage rate” value reads like this: under setting [1], 0.0311 ± 0.0057; under setting [2], 0.00443 ± 0.0024.
UCCUGGAUGUCGUUGCUUAGUUUUUAGUUA: the “pre-steady-state target cleavage rate” value runs as follows: under setting [1], 0.00856 ± 0.0044; under setting [2], 0.00646 ± 0.0025.
For UCCUGGUAGAGCUUGCUUAGUAUUUAGUUA the same measures were 0.226 ± 0.012 and 0.00793 ± 0.0029.
For UCCUCCAACAGCUUGCAUAGUAAUUAGUUA, the “pre-steady-state target cleavage rate” value by setting is: under setting [1], 0.228 ± 0.018; under setting [2], 0.0065 ± 0.0021.
As to UCCUGGAUGAGCUUGCAUAGUUUUUUGUUA, the “pre-steady-state target cleavage rate” value under setting [1] stood at 0.0139 ± 0.0061 and the “pre-steady-state target cleavage rate” value under setting [2] was determined as 0.00346 ± 0.003.
In the case of UCCUGGAUGUCGUUGCAUAGUAUUUGAGUUA, the “pre-steady-state target cleavage rate” value runs as follows: under setting [1], 0.145 ± 0.034; under setting [2], 0.00339 ± 0.0032.
For the sequence UCCUGGAACAGCUUGCAUUGUUUUUAGUUA, the “pre-steady-state target cleavage rate” value by setting is: under setting [1], 0.0144 ± 0.0059; under setting [2], 0.00334 ± 0.0023.
Take UCCUGGAUGUCGUUGCAUACUAUUUAGUUA: the “pre-steady-state target cleavage rate” value was found to be 0.0161 ± 0.0052 under setting [1] and 0.00383 ± 0.002 under setting [2].
As to UCCUGGAUGUGCUUGCUUAGUAUUUAGUAA, the “pre-steady-state target cleavage rate” value is 0.0779 ± 0.014 under setting [1] and 0.00576 ± 0.0018 under setting [2].
Regarding UCCUCCUACAGCUUCGUUAGUAUUUAGUUA, the “pre-steady-state target cleavage rate” value under setting [1] stood at 0.221 ± 0.013 and the “pre-steady-state target cleavage rate” value under setting [2] is 0.00396 ± 0.0017.
Consider UCCUGGAUGUCGAUGCAUAGUAUAUAGUUA, for which the “pre-steady-state target cleavage rate” value runs as follows: under setting [1], 0.143 ± 0.028; under setting [2], 0.00598 ± 0.0024.
UCCUGCUACCGCUUGCAUAGUAUUUAGUUA: the “pre-steady-state target cleavage rate” value under setting [1] worked out at 0.368 ± 0.035 and the “pre-steady-state target cleavage rate” value under setting [2] is 0.0103 ± 0.0044.
UCCUGGAUGUGCUUGCAUUGUAUAUAGUUA: the “pre-steady-state target cleavage rate” value reads like this: under setting [1], 0.0696 ± 0.012; under setting [2], 0.00543 ± 0.0026.
As to UCCUGGUACAGGAAGCAUAGUAUUUAGUAA, the “pre-steady-state target cleavage rate” value runs as follows: under setting [1], 0.167 ± 0.023; under setting [2], 0.00332 ± 0.0019.
On to UCCUGGAUGUCCUUGCAUAGUAUUUACGUUA, for which the “pre-steady-state target cleavage rate” value under setting [1] turned out to be 0.11 ± 0.023 and the “pre-steady-state target cleavage rate” value under setting [2] stood at 0.00693 ± 0.003.
Regarding UCCUGGAUGUGCUUGCAUAGUAUUUUAGUUA, the “pre-steady-state target cleavage rate” value is 0.101 ± 0.018 under setting [1] and 0.0102 ± 0.0031 under setting [2].
As for UCCUGGAUGUCGAUGGCAUAGUAUUUAGUUA, the “pre-steady-state target cleavage rate” value under setting [1] stood at 0.0677 ± 0.014 and the “pre-steady-state target cleavage rate” value under setting [2] was determined as 0.00792 ± 0.003.
As to UCCUGGAUGACCUUGCUUAGUAUUUAGUUA, the “pre-steady-state target cleavage rate” value reads like this: under setting [1], 0.114 ± 0.019; under setting [2], 0.00599 ± 0.0028.
On to UCCUGGAUGUCGUUUCAUAGUAUUUAGUUA, for which the “pre-steady-state target cleavage rate” value runs as follows: under setting [1], 0.0434 ± 0.0083; under setting [2], 0.00464 ± 0.0023.
On to UCCUGGAUGUCCUUGCUUAGUAUAUAGUUA, for which the “pre-steady-state target cleavage rate” value reads like this: under setting [1], 0.0347 ± 0.0085; under setting [2], 0.0039 ± 0.0023.
For the sequence UCCUGGAUGAGCUUGCAUAGUAUUUAUGUUA, the “pre-steady-state target cleavage rate” value is, setting by setting: under setting [1], 0.102 ± 0.021; under setting [2], 0.00381 ± 0.0034.
As to UCCUGGUACAGCUUGCAUAGUUAAUAGUUA, the “pre-steady-state target cleavage rate” value turned out to be 0.0312 ± 0.01 under setting [1] and 0.00424 ± 0.0026 under setting [2].
In the case of UCCUGGAACAGCUUGCUAGUAUUUAGUUA, the “pre-steady-state target cleavage rate” value was determined as 0.0161 ± 0.0069 under setting [1] and 0.00397 ± 0.0027 under setting [2].
On to UCCUGGAUGUGGUUGCUUAGUAUUUAGUUA, for which the “pre-steady-state target cleavage rate” value was determined as 0.107 ± 0.02 under setting [1] and 0.0132 ± 0.0037 under setting [2].
For the sequence UCCUGGAUCUGCUUGCUUAGUAUUUAGUUA, the “pre-steady-state target cleavage rate” value amounted to 0.238 ± 0.017 under setting [1] and 0.00748 ± 0.0024 under setting [2].
As to UCCUGGAUGUCGAAGCAUAGUAUUUAGUUUA, the “pre-steady-state target cleavage rate” value worked out at 0.0244 ± 0.0042 under setting [1] and 0.00589 ± 0.0023 under setting [2].
Turning to UCCUGGAUGAGCUUCCAAAGUAUUUAGUUA, the “pre-steady-state target cleavage rate” value reads like this: under setting [1], 0.0331 ± 0.0072; under setting [2], 0.00379 ± 0.0027.
For UCCUGGAACCGCUUGCAUAGUAUUUAGUUA the same measures were 0.265 ± 0.015 and 0.0108 ± 0.002.
In the case of UCCUGGAUGUCGUUGCAUAGUAUUUUAGUUA, the “pre-steady-state target cleavage rate” value by setting is: under setting [1], 0.125 ± 0.02; under setting [2], 0.00632 ± 0.0029.
As to UCCUGGAUGUCGUUGCCUAGUAUUUAGUUA, the “pre-steady-state target cleavage rate” value was 0.0556 ± 0.0094 under setting [1] and 0.00949 ± 0.0028 under setting [2].
With UCCUGGAACAGCUACCAUAGUAUUUAGUAA, the “pre-steady-state target cleavage rate” value is, setting by setting: under setting [1], 0.23 ± 0.028; under setting [2], 0.00298 ± 0.0029.
In the case of UCCUGGUACAGCUAGCAUUGUAUUUAGUUA, the “pre-steady-state target cleavage rate” value under setting [1] came to 0.127 ± 0.017 and the “pre-steady-state target cleavage rate” value under setting [2] worked out at 0.00717 ± 0.0034.
As to UCCUGGAUGUCGUGGCAUAGUAUUUAGUUA, the “pre-steady-state target cleavage rate” value reads like this: under setting [1], 0.0441 ± 0.011; under setting [2], 0.00558 ± 0.0029.
UCCUGCUACUGCUUGCAUAGUAUUUAGUUA: the “pre-steady-state target cleavage rate” value stood at 0.234 ± 0.025 under setting [1] and 0.00705 ± 0.0018 under setting [2].
The corresponding values for UCCUGGAUGUCGUUGCAUAGUAAAUAGUUA are 0.0599 ± 0.019 and 0.00437 ± 0.0023.
Turning to UCCUGGAUGUGCUUGAAUAGUAUUUAGUUA, the “pre-steady-state target cleavage rate” value is, setting by setting: under setting [1], 0.127 ± 0.013; under setting [2], 0.00936 ± 0.0025.
Turning to UCCUGGAUGUGGUUGCAUUGUAUUUAGUUA, the “pre-steady-state target cleavage rate” value by setting is: under setting [1], 0.0353 ± 0.0089; under setting [2], 0.00721 ± 0.0036.
UCCUGGAUCAGCUUGCUAUGUAUUUAGUUA: the “pre-steady-state target cleavage rate” value by setting is: under setting [1], 0.0176 ± 0.0068; under setting [2], 0.00553 ± 0.0022.

The values above are taken from the supplement of paper PMC10338343.
